Assay results as given in PubChem BioAssay (NCATS).
Records with an inconclusive call do not appear. Entries that show only a call come without a potency. The source made the active and inactive calls. Calls come from the whole dose curve; as a rule, active = well fitted inhibition curve with a large enough effect; inconclusive = small, poorly fitted or top-dose-only effect, or effect the other way; inactive = no such curve, though single readings can be large or run the other way.

assay: Quantitative high throughput screen for delayed death inhibitors of the malarial parasite plastid, 96 hour incubation (AID 488745); settings: Plasmodium falciparum growth; series mostly up to 28.7 µM; note: nearly all actives have a fitted effect of over 70% in size
Outline: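 Two-generation (96 h) exposure of luciferase-reporter P. falciparum in erythrocytes, 2% hematocrit, 0.1% parasitemia final, 37 C, 5% CO2, RPMI 1640 with 0.5% Albumax. Growth inhibition scored by reduced luminescence.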
Potency is the fitted concentration of half-maximal effect.

Row | SMILES | Potency
1 | Cn1c(=O)c2c(ncn2C)n(C)c1=O | inactive
2 | CC12CC3CC(C)(C1)CC(N)(C3)C2 | inactive
3 | CC1COc2c(N3CCN(C)CC3)c(F)cc3c(=O)c(C(=O)O)cn1c23 (stereo not drawn) | inactive
4 | CN1CCN2c3ccccc3Cc3ccccc3C2C1 (stereo not drawn) | inactive
5 | CC(C)C(=O)Nc1ccc([N+](=O)[O-])c(C(F)(F)F)c1 | inactive
6 | CCC1(C)CC(=O)NC1=O (stereo not drawn) | inactive
7 | NCCCCCC(=O)O | inactive
8 | C[C@](N)(Cc1ccc(O)c(O)c1)C(=O)O | inactive
9 | Clc1ccccc1C(c1ccccc1)(c1ccccc1)n1ccnc1 | 1170 nM (active)
10 | Nc1nnc(-c2cccc(Cl)c2Cl)c(N)n1 | inactive
11 | Nc1nc2c(ncn2COC(CO)CO)c(=O)[nH]1 | inactive
12 | CCOC(=O)C(C)(C)Oc1ccc(Cl)cc1 | inactive
13 | COc1ccc2c(c1)c(CC(=O)O)c(C)n2C(=O)c1ccc(Cl)cc1 | inactive
